Data from PubChem BioAssay (EPA / NIEHS).
“And” between values parts separate entries of the source, which are not always exact repeats. Equal entries are not always repeated. More than one record can exist for a structure, and the calls need not agree. The source made the active and inactive calls. How the source made its calls: active means hit-call score of the fitted dose curve at least 0.9, where 1 is the maximum; inactive means score below 0.9.

Columns and labels:
[1] = read-out: Thrombomodulin, THBD (gene 7056); test: BSK_CASM3C_Thrombomodulin: BioMAP Diversity Plus: CASM3C Assay for Thrombomodulin Biomarker Activity (AID 2283051); details: primary human coronary artery smooth muscle cells; actives raise or lower the signal;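 further: thrombomodulin protein level measured by ELISA 24 h after dosing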
[2] = read-out: Tissue Factor, F3 (gene 2152); test: BSK_CASM3C_TissueFactor: BioMAP Diversity Plus: CASM3C Assay for Tissue Factor Biomarker Activity (AID 2283052); details: primary human coronary artery smooth muscle cells; actives raise or lower the signal;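 further: cell surface tissue factor protein level read by ELISA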
[3] = read-out: Interferon-gamma inducible Protein 10 (IP10), CXCL10 (gene 3627); test: BSK_hDFCGF_IP10: BioMAP Diversity Plus: hDFCGF Assay for Interferon-gamma inducible Protein 10 (IP10) Biomarker Activity (AID 2283053); details: primary human foreskin fibroblasts; actives raise or lower the signal
Method in brief: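 IP-10 levels, quantified by ELISA, are taken from human foreskin fibroblast cultures 24 h after chemical treatment, with DMSO serving as negative control and baseline for bidirectional analysis.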

[4] = read-out: Urokinase-type plasminogen activator receptor (uPAR), PLAUR (gene 5329); test: BSK_CASM3C_uPAR: BioMAP Diversity Plus: CASM3C Assay for Urokinase-type plasminogen activator receptor (uPAR) Biomarker Activity (AID 2283054); details: primary human coronary artery smooth muscle cells; actives raise or lower the signal;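 further: cell-surface uPAR protein level quantified by ELISA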
[5] = read-out: Vascular cell adhesion molecule 1 (VCAM1), VCAM1 (gene 7412); test: BSK_CASM3C_VCAM1: BioMAP Diversity Plus: CASM3C Assay for Vascular cell adhesion molecule 1 (VCAM1) Biomarker Activity (AID 2283055); details: primary human coronary artery smooth muscle cells; actives raise or lower the signal;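 further: VCAM-1 protein level quantified by ELISA on the cells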
[6] = read-out: Collagen III, COL3A1 (gene 1281); test: BSK_hDFCGF_CollagenIII: BioMAP Diversity Plus: hDFCGF Assay for Collagen III Biomarker Activity (AID 2283056); details: primary human foreskin fibroblasts; actives raise or lower the signal
Method in brief: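 Cells: human foreskin fibroblasts, primary. Dosing followed by 24 h incubation, then ELISA for collagen III. Both increases and decreases scored relative to DMSO.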

[7] = read-out: Epidermal growth factor receptor (EGFR), EGFR (gene 1956); test: BSK_hDFCGF_EGFR: BioMAP Diversity Plus: hDFCGF Assay for Epidermal growth factor receptor (EGFR) Biomarker Activity (AID 2283057); details: primary human foreskin fibroblasts; actives raise or lower the signal
Method in brief: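 Measured by ELISA: EGFR levels on primary human foreskin fibroblasts 24 h after chemical treatment, analysed relative to DMSO with bidirectional fitting.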

[8] = read-out: Interleukin-8 (IL8), CXCL8 (gene 3576); test: BSK_hDFCGF_IL8: BioMAP Diversity Plus: hDFCGF Assay for Interleukin-8 (IL8) Biomarker Activity (AID 2283058); details: primary human foreskin fibroblasts; actives raise or lower the signal
Method in brief: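 IL-8 levels from compound-treated primary human fibroblasts were read by ELISA at 24 h, with DMSO serving as baseline for bidirectional fitting.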

[9] = read-out: Macrophage colony-stimulating factor (MCSF), CSF1 (gene 1435); test: BSK_hDFCGF_MCSF: BioMAP Diversity Plus: hDFCGF Assay for Macrophage colony-stimulating factor (MCSF) Biomarker Activity (AID 2283060); details: primary human foreskin fibroblasts; actives raise or lower the signal
Method in brief: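 M-CSF levels, determined by ELISA, are taken at 24 h after dosing human skin fibroblasts. Responses in either direction are fitted with DMSO serving as the baseline.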

[10] = BSK_hDFCGF_SRB: Viability Assessment in the BioMAP Diversity Plus: hDFCGF Assay (AID 2283061); details: primary human foreskin fibroblasts;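 further: cells exposed to compound for 24 h before the read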
Method in brief: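 Cells were dosed with test chemical, cultured 24 h, fixed with 10% TCA, then stained with 0.1% SRB and read at 560 nm. The fibroblasts were human foreskin primary cells, and DMSO served as baseline.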

[11] = read-out: TIMP metallopeptidase inhibitor 1 (TIMP1), TIMP1 (gene 7076); test: BSK_hDFCGF_TIMP1: BioMAP Diversity Plus: hDFCGF Assay for TIMP metallopeptidase inhibitor 1 (TIMP1) Biomarker Activity (AID 2283062); details: primary human foreskin fibroblasts; actives raise or lower the signal
Method in brief: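 Fibroblasts from human foreskin are treated with test chemical and harvested at 24 h. TIMP-1 is quantified by ELISA, and gain or loss of signal is scored against DMSO.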

[12] = read-out: Monokine induced gamma interferon (MIG), CXCL9 (gene 4283); test: BSK_hDFCGF_MIG: BioMAP Diversity Plus: hDFCGF Assay for Monokine induced gamma interferon (MIG) Biomarker Activity (AID 2283063); details: primary human foreskin fibroblasts; actives raise or lower the signal
Method in brief: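 MIG signal, determined by ELISA, reflects 24 h chemical exposure of human skin primary fibroblasts. DMSO serves as negative control and baseline.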

[13] = read-out: Matrix Metallopeptidase 1 (MMP1), MMP1 (gene 4312); test: BSK_hDFCGF_MMP1: BioMAP Diversity Plus: hDFCGF Assay for Matrix Metallopeptidase 1 (MMP1) Biomarker Activity (AID 2283064); details: primary human foreskin fibroblasts; actives raise or lower the signal
Method in brief: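 Primary human foreskin fibroblasts in the hDFCGF system were dosed with test chemical, and MMP1 was measured by ELISA 24 h later. Values come from bidirectional curve fitting against the DMSO baseline.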

[14] = read-out: Vascular cell adhesion molecule 1 (VCAM1), VCAM1 (gene 7412); test: BSK_hDFCGF_VCAM1: BioMAP Diversity Plus: hDFCGF Assay for Vascular cell adhesion molecule 1 (VCAM1) Biomarker Activity (AID 2283065); details: primary human foreskin fibroblasts; actives raise or lower the signal;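 on AC50: VCAM-1 protein level quantified by ELISA after 24 h chemical exposure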
Method in brief: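 Cells are dosed, cultured for 24 h, then VCAM-1 is quantified by ELISA; signal increases and decreases are both fitted relative to DMSO.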

[15] = read-out: Plasminogen activator inhibitor-1 (PAI1), SERPINE1 (gene 5054); test: BSK_hDFCGF_PAI1: BioMAP Diversity Plus: hDFCGF Assay for Plasminogen activator inhibitor-1 (PAI1) Biomarker Activity (AID 2283066); details: primary human foreskin fibroblasts; actives raise or lower the signal
Method in brief: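 PAI-1 levels, determined by ELISA, served as the endpoint in human foreskin fibroblast cultures exposed to compound for 24 h, with DMSO as baseline.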

[16] = read-out: Intercellular Adhesion Molecule 1 (ICAM1), ICAM1 (gene 3383); test: BSK_KF3CT_ICAM1: BioMAP Diversity Plus: KF3CT Assay for Intercellular Adhesion Molecule 1 (ICAM1) Biomarker Activity (AID 2283067); details: primary human keratinocytes with fibroblasts; actives raise or lower the signal
Method in brief: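 Dose the keratinocyte/fibroblast co-culture, wait 24 h, measure ICAM-1 by ELISA, then fit increases or decreases against DMSO. Cytotoxicity is checked in parallel cultures by SRB total-protein staining.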

[17] = read-out: Interferon-gamma inducible Protein 10 (IP10), CXCL10 (gene 3627); test: BSK_KF3CT_IP10: BioMAP Diversity Plus: KF3CT Assay for Interferon-gamma inducible Protein 10 (IP10) Biomarker Activity (AID 2283068); details: primary human keratinocytes with fibroblasts; actives raise or lower the signal
Method in brief: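 Human keratinocyte plus foreskin fibroblast primary co-culture exposed to test chemical for 24 h; IP-10 measured by ELISA. Concentration-response fitted bidirectionally against DMSO control as baseline.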

[18] = BSK_KF3CT_SRB: Viability Assessment in the BioMAP Diversity Plus: KF3CT Assay (AID 2283069); details: primary human keratinocytes with fibroblasts;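 further: total protein by sulforhodamine B staining as a cytotoxicity measure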
Method in brief: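 Human primary keratinocyte plus foreskin fibroblast co-culture exposed to chemicals for 24 h. Total protein measured by 0.1% sulforhodamine B staining after 10% TCA fixation, read at 560 nm; bidirectional fitting versus DMSO baseline.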

[19] = read-out: Interleukin-1 alpha (IL1a), IL1A (gene 3552); test: BSK_KF3CT_IL1a: BioMAP Diversity Plus: KF3CT Assay for Interleukin-1 alpha (IL1a) Biomarker Activity (AID 2283070); details: primary human keratinocytes with fibroblasts; actives raise or lower the signal
Method in brief: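 Human keratinocyte plus foreskin fibroblast primary co-culture, sampled 24 h after chemical dosing. IL-1a measured by ELISA; responses fitted bidirectionally against DMSO baseline (negative control), so gain or loss of signal both count.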

[20] = BSK_hDFCGF_Proliferation: Cell Proliferation Assessment in the BioMAP Diversity Plus: hDFCGF Assay (AID 2283059); details: primary human foreskin fibroblasts;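 further: curves fitted for both rise and fall of signal versus DMSO baseline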
Method in brief: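 Total protein read at 560 nm after 0.1% SRB staining of TCA-fixed human skin fibroblasts, […]. Activity is fitted in both directions relative to DMSO as baseline.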

Measured: AC50

CC(C)(N=C=O)c1cccc(C(C)(C)N=C=O)c1
not listed: [20]
inactive: all other assays above

C=C(C)C(=O)OCC(CC)(COC(=O)C(=C)C)COC(=O)C(=C)C
inactive: [1] | [4] | [5] | [6] | [8] | [16] | [17] | [18] | [19]
active: [2] 8.08 µM | [3] 33.8 µM | [7] 31.7 µM | [20] 26.5 µM | [9] 23.4 µM | [10] 32.1 µM | [11] 33 µM | [12] 34.3 µM | [13] 37.9 µM | [14] 23.4 µM | [15] 16 µM

CCCCCCCCCCCCCCCC(=O)OC/C=C(C)/C=C/C=C(C)/C=C/C1=C(C)CCCC1(C)C
active: [5] 0.0326 µM | [6] 3.97 µM | [9] 24.7 µM | [11] 0.846 µM | [15] 3.97 µM
not listed: [20]
inactive: all other assays above

CC(=O)Nc1ccc(C(=O)CCl)cc1
inactive: [1] | [7] | [18]
active: [2] 3.97 µM | [3] 9.56 µM | [4] 5.2 µM | [5] 4.84 µM | [6] 7.2 µM | [8] 9.4 µM | [20] 3.18 µM | [9] 8.76 µM | [10] 11.2 µM | [11] 7.91 µM | [12] 9.4 µM | [13] 10.5 µM | [14] 7.32 µM | [15] 10.8 µM | [16] 26.6 µM | [17] 23.2 µM | [19] 31 µM

Cc1cc(CCC(=O)OCCOCCOCCOC(=O)CCc2cc(C)c(O)c(C(C)(C)C)c2)cc(C(C)(C)C)c1O
active: [6] 23.1 µM | [20] 22.8 µM
inactive: all other assays above

O=CN1CCOCC1
not listed: [20]
inactive: all other assays above

C=CC(C)(O)CCC=C(C)C (stereo not given)
not listed: [20]
inactive: all other assays above

CCCCCC(C=O)=Cc1ccccc1
inactive: [1] | [3] | [7] | [8] | [9] | [11] | [12] | [15]
active: [2] 20 µM | [4] 39.3 µM | [5] 31.2 µM | [6] 31 µM | [10] 31.5 µM | [13] 0.146 µM | [14] 20 µM | [16] 33.1 µM | [17] 30.4 µM | [18] 36.5 µM | [19] 20 µM

CCCCCCC(CO)CCCC (stereo not given)
inactive: [1] | [2] | [4] | [5] | [7]
active: [3] 30.6 µM and 32.5 µM | [5] 2.22 µM | [6] 29.6 µM and 31.9 µM | [8] 37.9 µM and 37.8 µM | [9] 33.8 µM and 30.2 µM | [10] 30.8 µM and 31.4 µM | [11] 30.9 µM and 35.9 µM | [12] 34 µM and 30.5 µM | [13] 31.1 µM and 30.7 µM | [14] 32.5 µM and 36.7 µM | [15] 29.9 µM and 36.3 µM | [16] 32.9 µM and 37.4 µM | [17] 38.1 µM and 36.7 µM | [18] 35.6 µM and 36.1 µM | [19] 33.4 µM and 30.3 µM

CCOC(=O)C(C#N)=C(c1ccccc1)c1ccccc1
inactive: [1] | [2] | [3] | [4] | [5] | [7] | [8] | [9] | [10] | [11] | [12] | [13] | [14] | [15] | [16] | [17] | [18] | [19]
active: [1] 13.7 µM | [6] 29.7 µM and 21.9 µM | [9] 23.3 µM | [14] 14.6 µM

CS(=O)(=O)OCCCCOS(C)(=O)=O
not listed: [20]
inactive: all other assays above

IC(I)I
active: [4] 0.584 µM
not listed: [20]
inactive: all other assays above
